Pf growth 48h: P. falciparum growth inhibition at 48 hours (one generation). P. falciparum luciferase growth in erythrocytes, 48 h. Potency, µM (top dose mostly 28.7 µM), inactives show at the top dose activity change, negative = inhibition, most hits filed as inhibitors. hit rate 5.9% among 310,000; note: potency is the fitted concentration of half-maximal effect; % is set by controls: 0 for no effect and ±100 for the full control effect
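In quantitative HTS format, infected erythrocytes bearing luciferase-reporter parasites were treated for a single generation at 37 C. Luminescence after adding detection reagent served as the growth measure.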
HCV inhibitor: inhibitors of hepatitis C virus infection; Huh7.5.1 HCVcc-Cre infection, luciferase reporter, 44 h; Potency, µM (titrated, usually from 41.8 µM), for inactives: at the highest dose activity change, negative = inhibition, most hits filed as inhibitors; hit rate 3.4% among 340,000; note: potency is the fitted concentration of half-maximal effect; % is set by controls: 0 for no effect and ±100 for the full control effect
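Compounds are dispensed onto cells plated 4 h earlier at 1,000 per well, with HCVcc-Cre virus (about 0.5 moi) added next. Following 44 h of culture, luminescent signal is measured for 15 sec after 15 min with substrate at room temperature.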
Cycloheximide cs: affects cycloheximide protein synthesis inhibition readout, counter-screen | cell reporter, cycloheximide protein synthesis inhibition counterscreen | max response, % | hit rate 12% among 300,000; in the data active = max response mostly above about 13%, no sharp cut-off; inactive = mostly below about 14%; note: read at 38.3 µM for the half of the compounds with a filed dose; 0% is about no effect
Shiga toxin inh: Shiga toxin inhibition. Vero cells, Shiga toxin protein synthesis inhibition reporter. inhibition, % at 38.7 µM. hit rate 9.2% among 290,000. AID 2315; in the data active = inhibition mostly above about 28%, no sharp cut-off; inactive = mostly below about 43%; note: 0% is about no effect
AMA1-RON2 inh: disrupts binding of P. falciparum AMA1 to RON2 | AlphaScreen AMA1-biotinylated RON2 peptide binding | Potency, µM (top dose mostly 58.2 µM), without a hit: at the highest dose activity change, negative = inhibition, actives largely listed as inhibitors | hit rate 0.2% among 360,000;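 note: potency is the fitted concentration of half-maximal effect; 0% = vehicle wells and -100% = peptide control; nearly all actives have a fitted effect of over 45% in size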
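AMA1 (3D7) with his tag at 25 nM final met compounds first, then biotinylated RON2 peptide at 25 nM; detection used donor plus acceptor beads, 10 µg/mL apiece, read by AlphaScreen after 30 min at room temperature.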
Pf growth 96h: P. falciparum growth inhibition at 96 hour, primary screen for plastid delayed-death inhibitors | P. falciparum luciferase reporter growth, 96 h | hit rate 6.9% among 320,000 | Potency, µM (doses to about 28.7 µM), inactives show at the top dose activity change, negative = inhibition, actives largely listed as inhibitors | AID 504834; note: potency is the fitted concentration of half-maximal effect; % is set by controls: 0 for no effect and ±100 for the full control effect
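Compounds incubated with erythrocytes infected by luciferase-expressing P. falciparum (2% hematocrit, 0.05% parasitemia final) for 96 hours, 37 C in 5% CO2. Growth inhibition scored as decreased luciferase luminescence.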
Active calls of the source: *; i = inactive; ? = inconclusive; · = no result shown; [ ] = remark or other dose. Only some compounds are listed: those with a hit (about 21% of all), similar ones and a draw of the others. Unless noted, calls come from the whole dose curve; as a rule, active = well fitted curve in the direction sought with a large enough effect; inconclusive = small, poorly fitted or top-dose-only effect, or another doubt; inactive = no such curve, though single readings can be large; an effect the other way counts as inactive or inconclusive.

SMILES	Pf growth 48h	HCV inhibitor	Cycloheximide cs	Shiga toxin inh	AMA1-RON2 inh	Pf growth 96h
CCc1ccc(/C(C)=N\Nc2ccc([N+](=O)[O-])cc2)cc1	31%	-16%	19*	37	5%	4.1µM*
CC(C)(O)C#Cc1ccc(N2C(c3ccsc3)=Cc3ccc(F)cc3C2c2c[nH]c3ccccc23)cc1 (centres undefined)	·	·	·	·	2%	·
Cc1cc(C(=O)NNc2ccc(C(C)C)cc2)n(C(C)(C)C)n1	-1%	-2%	-1	26	-26%	-2%
COc1ccc(C(=O)CSc2nnc(Cn3cnc4ccccc43)o2)cc1	-23%	2.2µM*	-1	-8	22%	3%
CC(C)CCOP(=O)(c1ccc(N(C)C)cc1)C(O)c1ccccc1F (centres undefined)	2.9µM*	1%	-3	-26	-15%	?
CC(=O)c1ccc(OCCCC(=O)N2CCN(S(=O)(=O)c3cc(C)ccc3C)CC2)cc1	?	?	·	·	5%	?
C[C@@H]1CCCCCCCCC(=O)OCCN1C(=O)OC(C)(C)C	27%	15%	·	·	-1%	30%
Cc1ccc2nc(-c3ccc4c(c3)NC(=O)CO4)cn2c1	153%	4%	42*	72*	-5%	453%
CCOC(=O)c1c(C)nc(-c2ccccc2)nc1N	185%	?	33*	123*	30%	10µM*
COCCCNC(=O)C[C@@H]1C[C@@]2(C(=O)OC)CC(C)(C)CC=C2N(Cc2ccc3c(c2)OCO3)C1=O	·	·	·	·	1%	·
COc1ccccc1/C=C/C(=O)N1CCCC1	48%	-7%	33*	36	-9%	38%
CCOc1ccc(NS(=O)(=O)c2ccc(C(=O)NCc3cccnc3)cc2)cc1	-7%	?	·	·	-7%	?
c1ccc(CSCc2nc3ccccc3[nH]2)cc1	77%	9%	62*	74*	-1%	96%
O=C(CN1CCCc2ccccc21)NCCc1ccc(Cl)cc1	-1%	12%	6	10	?	?
NNC(=O)c1ccc(Cn2cccn2)o1	21%	20%	20	52*	75%	-6%
O=C1N/C(=C/c2ccc(N3CCOCC3)o2)C(=O)N1c1ccccc1	14%	?	20*	14	20%	-3%
CCc1nc2c(OCC3CCCCC3)cccn2c1N(C)C(=O)c1ccc(C)cc1	·	·	·	·	-2%	·
O=C(NC(Cc1ccccc1)C(=O)N1CCCCC1)c1ccccc1 (centres undefined)	0%	-1%	·	·	-1%	8%
CN(C)S(=O)(=O)c1cccc(NC(=O)c2cc(-c3cccs3)nn2-c2cccc(Cl)c2)c1	?	?	-1	-10	6%	15µM*
C/C(=N\NC(=O)c1ccoc1C)c1cccc2ccccc12	?	?	62*	80*	26%	12%
CC(C)(C)c1ccc(O)c(N=Cc2cc(Br)ccc2O)c1	10µM*	-4%	20*	31*	33%	26%
CC(=O)Nc1ccc(-c2ccnc3c2CC(C(=O)NCc2ccccc2)O3)cc1 (centres undefined)	·	·	·	·	-2%	·
Cc1ccc(C2=Nc3ccccc3N=C(c3ccco3)C2)c(O)c1	8%	16%	14	48	5%	68%
Clc1ccc(-c2nnc(SCc3ccon3)o2)c(Cl)c1	138%	?	37*	61*	-12%	·
COC(=O)CC1C(=O)NCCN1C(=O)c1oc2c(C)c(C)ccc2c1C (centres undefined)	·	·	·	·	-18%	·
SMILES	Pf growth 48h	HCV inhibitor	Cycloheximide cs	Shiga toxin inh	AMA1-RON2 inh	Pf growth 96h
Cc1cc(C)cc(C(=O)N(C)[C@H](Cc2ccc(-c3ccccc3)cc2)C(=O)N[C@@H](Cc2c[nH]c3ccccc23)C(=O)O)c1	·	·	-3	-4	·	·
C=CCn1c2ccccc2c2nnc(SCCCn3c(=O)[nH]c4ccccc43)nc21	13µM*	10µM*	1	-6	-8%	-11%
CSc1nc2c(cc1C#N)C(=O)CC(C)(C)C2	-7%	-9%	10	21	16%	?
Cn1c(C(=O)N2CCN(c3ccccc3)CC2)cc2cc(Cl)ccc21	-3%	11%	-2	-3	-13%	?
COC(=O)[C@@]12CCCCN1[C@H](c1ccc(-c3cccc(Cl)c3)c(OC)c1)[C@H]1C(=O)N(C)C(=O)[C@H]12	?	23%	·	·	8%	?
COc1cc(C=O)ccc1OCCOCCOc1ccc(Cl)cc1	8%	3%	-3	14	-7%	6%
O=C(NCc1nc2ccccc2[nH]1)C1=C[C@H](c2ccccc2)C[C@H](OCc2ccc(CO)cc2)O1	1µM*	?	15*	29	45%	1.7µM*
Fc1ccc(-n2nnc(-c3ccnc4ccccc34)n2)cc1	332%	-1%	40*	44*	-10%	307%
Fc1ccc(-c2cn3ccccc3n2)cc1	173%	-3%	34*	77	0%	-8%
O=C1C=C(Nc2ccc(Cl)cc2)CC(c2ccc(Cl)cc2)C1 (centres undefined)	9.3µM*	-30%	36	75	-3%	?
COc1ccc(/C=N/Nc2cc(C)nc(N)n2)cc1	9.3µM*	1%	32*	67*	9%	-2%
O=C1CC(NN2CCCCC2)C(=O)N1c1ccccc1 (centres undefined)	34%	26%	13*	61	11%	107%
CC(C)Oc1cccc(-c2nnc(SCC(=O)Nc3ccc4c(c3)OCCO4)n2N)c1	62%	-12%	34*	100	0%	47%
Cc1cc(C(=O)COC(=O)c2ccc(F)cc2)c(C)n1C	·	-6%	·	·	9%[11.6 µM]	·
COc1ccc(S(=O)(=O)N2CCN(C(=O)Cc3ccsc3)CC2)cc1	-7%	-2%	·	·	15%	-1%
CC1=Nc2ccccc2/C1=C/c1c(O)[nH]c(=O)[nH]c1=O	3%	2%	0	-4	-17%	2.1µM*
Cc1ccc(CNC(=O)CCn2cc(-c3ccc(C)cc3)nc2CCN)cc1	12µM*	-22%	·	·	11%	?
COc1cc(/C=N/Nc2nc3ccccc3[nH]c2=O)ccc1O	?	1%	19	17*	-3%	?
CCCNC(=O)COc1coc(CN2CCN(c3ccccc3OC)CC2)cc1=O	-3%	-26%	10	-13	0%	?
CCCC[C@H](NC(=O)[C@H](CO)NC(=O)[C@H](Cc1ccc(O)cc1)NC(=O)[C@H](CO)NC(C)=O)C(=O)N[C@@H](CCC(=O)O)C(=O)N[C@@H](Cc1cnc[nH]1)C(=O)N[C@H](Cc1ccccc1)C(=O)N[C@@H](CCCNC(=N)N)C(=O)N[C@@H](Cc1c[nH]c2ccccc12)C(=O)NCC(=O)N[C@@H](CCCCN)C(=O)N1CCC[C@H]1C(=O)N[C@H](C(N)=O)C(C)C	·	·	-7	-9	·	·
O=C(NCc1cccnc1)/C(=C/c1ccc(-c2cccc(C(F)(F)F)c2)o1)NC(=O)c1ccccc1	-16%	2%	-3	-14	-27%	135%
COC(C(=O)N1CCC(CCC(=O)Nc2ccccc2)CC1)c1ccccc1 (centres undefined)	-14%	-21%	37*	48*	-7%	-4%
Cc1cc(NCc2ccccc2)c2ccccc2n1	3.3µM*	11µM*	-2	-8	-2%	?
CN1CCN(Cn2cc(/C=C/C(=O)c3ccccc3)c3ccccc32)CC1	179%	?	33*	61*	-2%	·

Screening results: PubChem BioAssay, National Center for Advancing Translational Sciences (NCATS)
